The sample as a whole holds a higher share of hits than the screen did.
NS1 function inh: inhibitors of influenza NS1 protein function; 270,000 compounds, 0.4% hits; Potency, µM (titrated, usually from 46.1 µM), for inactives: at the highest dose activity, positive = more growth; calls by dose curve; note: actives are rising curves; nearly all actives have a fitted effect of over 50% in size
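OD600 was taken as the measure of yeast growth restored by compound in an NS1-expressing S. cerevisiae strain. Cells had been washed out of glucose medium and diluted 1:100 into galactose -URA medium, pH 6.0.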
Cruzain inh noDet: cruzain (T. cruzi) inhibition without detergent; P25779; Potency, µM, for inactives: max response, negative = inhibition, actives largely listed as inhibitors; 200,000 compounds, 2.3% hits; purified cruzain, Z-FR-AMC fluorescence, no detergent;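 note: plate controls were enzyme without inhibitor for no effect and buffer without enzyme for full effect; nearly all actives have a fitted effect of over 40% in size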
Target sequence (P25779 123-467 limits assumed): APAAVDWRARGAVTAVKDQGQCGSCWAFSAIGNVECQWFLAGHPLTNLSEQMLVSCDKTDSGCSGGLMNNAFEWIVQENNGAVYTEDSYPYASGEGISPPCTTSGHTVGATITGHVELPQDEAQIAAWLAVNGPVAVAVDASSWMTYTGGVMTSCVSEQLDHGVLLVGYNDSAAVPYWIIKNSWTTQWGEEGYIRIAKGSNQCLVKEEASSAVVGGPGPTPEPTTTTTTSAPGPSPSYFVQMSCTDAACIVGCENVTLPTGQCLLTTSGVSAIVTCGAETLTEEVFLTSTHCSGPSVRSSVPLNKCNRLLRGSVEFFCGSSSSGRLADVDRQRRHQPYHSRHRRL
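Detergent-free condition (0.00005% Triton X-100) in acetate buffer pH 5.5 with DTT. 1.5 nM enzyme and compound were pre-mixed 15 min, then 2 uM Z-FR-AMC substrate added; reaction progress from fluorescence change between first and third reads (60 s).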
Cruzain Triton: cruzain (T. cruzi) inhibition with detergent | P25779 | purified cruzain, Z-FR-AMC fluorescence, 0.01% Triton | Potency, µM, for inactives: max response, negative = inhibition, hits mostly inhibitors | 200,000 compounds, 0.43% hits;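 note: plate controls were neutral wells for no effect and buffer without enzyme for full effect; nearly all actives have a fitted effect of over 40% in size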
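Sodium acetate buffer (100 mM, pH 5.5) containing 5 mM DTT and 0.01% Triton X-100 hosted 1.5 nM cruzain and test compound for 15 min at room temperature. Cleavage of 2 uM Z-FR-AMC was then tracked by fluorescence.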
* = called active by the depositor; ? = inconclusive; / = no result given. Unless noted, calls come from the whole dose curve; as a rule, active = well fitted curve in the direction sought with a large enough effect; inconclusive = small, poorly fitted or top-dose-only effect, or another doubt; inactive = no such curve, though single readings can be large; an effect the other way counts as inactive or inconclusive. Potency is the fitted concentration of half-maximal effect.

SMILES	NS1 function inh	Cruzain inh noDet	Cruzain Triton
CCc1ccc(N2C(=O)CC(N3CCN(Cc4ccc5c(c4)OCO5)CC3)C2=O)cc1 (stereo not given)	5%	/	/
NNS(=O)(=O)c1ccc2c(c1)Cc1cc(S(=O)(=O)NN)ccc1-2	-3%	/	/
O=c1oc(Nc2cccc(F)c2)nc2ccccc12	0%	-7%	-3%
O=S(=O)(c1cccc(C(F)(F)F)c1)N1CCCC1c1cccnc1 (stereo not given)	1%	/	/
CCC(=O)Nc1ccc(NC(=S)NC(=O)c2cc3ccccc3o2)cc1	5%	-27%	-3%
Cc1ccc(C(=O)NCc2ccco2)cc1S(=O)(=O)N1CCCCC1	5%	-7%	1%
COc1ccc(-c2nc3c(c(SCC(=O)N(C)c4ccccc4)n2)Cc2cc(C)ccc2O3)cc1	/	-3%	-1%
COc1ccc(NC(=O)C2(c3ccc(NC(=O)c4ccc(C)cc4)cc3)CCCC2)cc1	9%	6.3µM*	2%
COc1ccccc1NC(=O)N1CCCC1C(=O)NCc1ccccc1 (stereo not given)	15%	3%	3%
O=S(=O)(Nc1cccc(-c2ccc(N3CCCCCC3)nn2)c1)c1ccc(F)cc1	8%	?	-4%
CC1CCC(C(C)C)C(OC(=O)C2=C3c4ccccc4S(=O)(=O)N3CC2)C1 (stereo not given)	8%	32µM*	?
Cc1[nH]c2c(ccc3ccccc32)c1C1C(CCN)C1(C)C (stereo not given)	3%	10µM*	-2%
CC(C)CCN1CC(C(=O)NCc2ccc(F)cc2)CC1=O (stereo not given)	2%	-1%	5%
Cc1cccc(C(=O)NCc2nnc(SCC(=O)NC3=NCCS3)n2C)c1	19%	/	/
O=c1cc(O)c2sc(Nc3cccc(C(F)(F)F)c3)nc2[nH]1	?	?	-9%
Cc1ccc(NC(=O)Cn2cc(S(=O)(=O)NC(C)C)c(S(=O)(=O)NC(C)C)c2)cc1Cl	/	9%	-11%
CC1Cc2ccccc2N1C(=O)CSc1nnc(NC(=O)Cc2cccs2)s1 (stereo not given)	4%	25µM*	16µM*
COc1ccc(CN(C(=O)c2cc(=O)c3ccccc3o2)C2CCS(=O)(=O)C2)cc1 (stereo not given)	-4%	/	/
CCOc1ccc(-c2nnc(SCC(=O)Nc3ccc(C)cc3Cl)o2)cc1	/	?	28µM*
COc1ccc(C)cc1NC(=O)C(OC(=O)c1ccc([N+](=O)[O-])o1)c1ccccc1 (stereo not given)	-22%	?	-8%
CCOc1cc(C2Sc3ccccc3NC3=C2C(=O)c2ccccc23)ccc1O (stereo not given)	/	-5%	-6%
N=c1c(C(=O)NCc2ccco2)cc2c(=O)n3ccccc3nc2n1Cc1ccccc1	-5%	-2%	-13%
N#C/C(=C/c1ccc(-c2ccc(S(N)(=O)=O)cc2)o1)c1nc2ccccc2s1	15%	-26%	-4%
CSC[C@@H]1NC(=S)N(c2ccc(C)cc2)C1=O	-23%	13µM*	-1%
COC(=O)c1cc(NC(=O)c2cc3sccc3n2Cc2ccc(Cl)cc2)cc(C(=O)OC)c1	/	7.9µM*	0%
SMILES	NS1 function inh	Cruzain inh noDet	Cruzain Triton
CCCCC(CC)CNC(=O)C1CCC(CNS(=O)(=O)c2cccc3nsnc23)CC1 (stereo not given)	/	22%	-5%
CCOc1ccc(S(=O)(=O)Nc2ccccc2C(=O)NCc2ccco2)cc1	-2%	6%	-12%
N=C(N)N=Nc1c(O)[nH]c2ccc(Br)cc12	-4%	/	/
O=C(N/N=C/c1ccc([N+](=O)[O-])o1)c1cc2c(ccc3ccccc32)o1	-6%	/	/
CCCc1cc(-c2n[nH]c(C(=O)OCC)c2-c2cscn2)c(O)cc1O	12%	-1%	-2%
COc1ccc(NC(=O)c2nc(S(C)(=O)=O)ncc2N(Cc2ccc(C)cc2)Cc2ccco2)cc1Cl	/	10µM*	-3%
O=C(Cn1c(=O)c2c(ncn2Cc2ccccc2)n(Cc2ccccc2)c1=O)N1CCCC1	8%	?	0%
O=c1nccc(Nc2ccccc2)[nH]1	3%	/	/
CN(Cc1cccnc1)C(=O)c1ccc2nc(Cc3ccccc3F)oc2c1	-13%	/	/
COc1ccc(C)cc1NC(=O)C(OC(=O)CNC(=O)c1ccc(Br)cc1)c1ccccc1 (stereo not given)	5%	10µM*	7.9µM*
O=C(CCN1CCCCC1)c1csc2ccccc12	-17%	2.5µM*	-23%
COc1ccc(C(=O)Nc2oc(-c3ccccc3)c(-c3ccccc3)c2C#N)cc1	-4%	32µM*	-2%
CCOc1ccc(Nc2sc(C(=O)c3cccc(OC)c3)c(N)c2S(=O)(=O)c2ccccc2)cc1	/	13µM*	-2%
CC(=O)NC(=S)Nc1ccc(NC(=S)NC(=O)/C=C/c2ccco2)cc1	16%	/	/
COc1ccccc1CCCNC(=O)C1CCC(=O)N(CCc2ccc(Cl)cc2)C1 (stereo not given)	-30%	/	/

Compound activity from PubChem BioAssay.
